Screen size: about 1,300 compounds; about 1,000 (77%) were called active. Not shown: some 7% with an inconclusive outcome. The set was probably picked from earlier hits. This is one part of the list. Unmarked numbers belong to inactive results. Calls follow the shape of the dose curve; as a rule, active = well fitted inhibition curve with a large enough effect; inconclusive = small, poorly fitted or top-dose-only effect; inactive = no such curve, though single readings can be large or run the other way.

The results in this text go back to PubChem BioAssay AID588397 (National Center for Advancing Translational Sciences (NCATS), 2011).
% is scaled to controls: 0 for no effect and ±100 for the full control effect; potency is read from the fitted curve at half-maximal effect.

The assay in a line: qHTS of small molecules that selectively kill Giardia lamblia: Hit Validation.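 Also: viability measured as ATP content by luminescence so killing lowers signal; nearly all actives have a fitted effect of over 65% in size.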 The note with it: Giardia lamblia trophozoite viability, dose-response; series mostly up to 38.3 µM; activity change, negative = killing: at the top concentration. The text has this: Giardia lamblia is a human pathogen afflicting impoverished nations, and the most common cause of outbreaks of diarrhea in the United States. Giardia has been classified by the CDC as a category B bioterrorism organism. The favored anti giardiasis drugs in the US are metronidazole or tinidazole, compounds that have undesirable side effects. Moreover, increasing resistance to drug regimes and recurrence are a concern. It is thus clear that alternative drug treatments are needed.
In a collaboration between the University of Maryland, College Park and the NIH Chemical Genomics Center, a bioluminescence Giardia viability assay based on the trophozoites' ATP content was developed. This assay is suitable for high throughput screening, and miniaturized the assay for compound screening in 1536-well plates. The goal of the project is to screen the Molecular Libraries Small Molecule Repository (MLSMR) for compounds that selectively kill Giardia trophozoites.
NIH Chemical Genomics Center [NCGC]
NIH Molecular Libraries Probe Centers Network [MLPCN]
Assay Submitter (PI): Osnat Herzberg, University of Maryland, College Park, MD.
1. Dispense 2 ul/well media
2. Dispense 23 nl/well compounds
3. Dispense 4 ul/well Giardia trophozoites at a concentration of 100 cells/well
4. Incubate 48 hrs at 37 deg C anaerobically
5. Dispense 4 ul/well ATPLite 1-Step Luminescence assay kit
6. Incubate 15-30 min at room temperature
7. Read luminescence signal on ViewLux plate reader
A general note: Quantitative high-throughput screening tests each substance at several concentrations.
For the compound `Cc1c(C(=O)c2ccc(Cl)cc2[N+](=O)[O-])c2ccccn2c1CCC#N`, the Potency is 0.41 µM (active).
Take `O=c1cc[nH]c2ccc([N+](=O)[O-])cc12`: the Potency was 4.1 µM (active).
Consider `Cc1ccccc1N1CCN(Cc2ccc([N+](=O)[O-])o2)CC1`, for which the Potency was 1.16 µM (active).
Same read-out and setting: then `O=[N+]([O-])c1cc2cccnc2c2ncccc12`, with 1.83 µM (active).
Consider `Cc1ccc(-c2ccc(/C=N/N3C(=O)C4C5C=CC(CC5)C4C3=O)o2)c([N+](=O)[O-])c1` (centres undefined), for which the “activity change, negative = killing” value is -17.9%.
Take `O=[N+]([O-])c1nn(-c2ccccc2)n(O)c1=NCCc1ccccc1`: the Potency is 3.26 µM (active).
`O=C(CNC(=O)Cc1ccccc1)N=Nc1c(O)[nH]c2ccc(Br)cc12`: the “activity change, negative = killing” value is -12.8%.
As to `CCc1cccc(N=c2c([N+](=O)[O-])nn(-c3ccc(Cl)cc3)n2O)c1`, the Potency was 1.45 µM (active).
Turning to `CCS(=O)(=O)Nc1cccc(C2=NN(S(=O)(=O)c3ccc(C)cc3)C(c3ccco3)C2)c1` (centres undefined), the “activity change, negative = killing” value is 3.24%.
As for `O=C(Nc1ccc(N2CCN(Cc3ccccc3F)CC2)cc1)c1ccc([N+](=O)[O-])o1`, the Potency was 1.16 µM (active).
Turning to `CCOC(=O)C1=C(C)NC2=C(C(=O)c3ccccc32)C1c1ccc([N+](=O)[O-])o1` (centres undefined), the Potency was 0.729 µM (active).
Same read-out and setting: with `CN1CCN(C(=O)/C=C/c2ccc([N+](=O)[O-])o2)CC1` the figure was 0.818 µM (active); with `CN(C)CCCN=c1cc(-c2ccccc2)oc2ccc(Cl)cc12`, 0.579 µM (active).
As to `O=[N+]([O-])c1nn(-c2ccccc2)[n+]([O-])c1N1CCN(c2ccccc2)CC1`, the Potency is 1.3 µM (active).
`O=C1CC(SC(=Nc2ccccc2)Nc2ccccc2)C(=O)N1c1cccc2ccccc12` (centres undefined): the “activity change, negative = killing” value was 8.54%.
For the compound `COc1ccc(-c2nc3ccccc3n2OCC(=O)O)cc1`, the Potency was 5.79 µM (active).
For `COc1cc(SC)ccc1C(=O)Nc1nc2ccccc2[nH]1`, the Potency is 0.146 µM (active).
Regarding `O=C(CCN1C(=O)c2ccccc2C1=O)NCc1ccc(F)cc1`, the “activity change, negative = killing” value was -5.49%.
Consider `O=C(c1ccc([N+](=O)[O-])o1)N1CCN(c2nc3ccc(F)cc3s2)CC1`, for which the Potency is 1.83 µM (active).
Regarding `O=C(COc1ccccc1)N=C1SC2CS(=O)(=O)CC2N1c1ccccc1F` (centres undefined), the “activity change, negative = killing” value is -32%.
Consider `CN(C(=O)c1cccc(NC(=O)Cc2ccc(NC(=O)C3CCN(C(=O)c4ccccc4)CC3)cc2)c1)C1CC1`, for which the “activity change, negative = killing” value is 4.59%.
In the case of `O=C(Cc1ccc([N+](=O)[O-])cc1)N/N=C/c1ccc([N+](=O)[O-])o1`, the Potency is 1.16 µM (active).
On to `O=C(Nc1cc(S(=O)(=O)N2CCOCC2)ccc1N1CCOCC1)c1ccc([N+](=O)[O-])s1`, for which the Potency was 4.1 µM (active).
`O=C(N/N=C\c1ccc([N+](=O)[O-])o1)C1COc2ccccc2O1` (centres undefined): the Potency is 0.818 µM (active).
On to `COc1ccc(N(CC(=O)N/N=C/c2cccc(OC)c2OC)S(=O)(=O)c2ccccc2)cc1`, for which the “activity change, negative = killing” value was -8.54%.
For `C[C@@H]1[C@H]2[C@@H](O[C@@H]3O[C@H](CO)[C@@H](O)[C@H](O)[C@H]3O)OC=C(C(=O)O)[C@H]2C[C@@H]1O`, the “activity change, negative = killing” value is -3.42%.
Consider `COc1cc(CNc2nnnn2C)cc(OC)c1OC`, for which the “activity change, negative = killing” value is 7.64%.
In the case of `O=C(COc1cccnc1[N+](=O)[O-])Nc1cccc(S(=O)(=O)N2CCCCC2)c1`, the Potency is 3.65 µM (active).
Consider `CCC(=O)N1CCN(c2ccc(Cl)cc2NC(=O)c2ccc([N+](=O)[O-])o2)CC1`, for which the Potency was 1.16 µM (active).
As for `COc1ccc(S(=O)(=O)N2CCOCC2)cc1NC(=O)COc1cccnc1[N+](=O)[O-]`, the Potency is 5.79 µM (active).
`CN(C)CCCN(C(=O)c1cc2cc([N+](=O)[O-])ccc2s1)c1nc2cc3c(cc2s1)OCCO3`: the Potency was 1.63 µM (active).
On to `C[C@@H]1CC=C[C@H]2[C@H]1C(=O)N(Cc1ccccc1)[C@H]2c1ccc2ccccc2c1/C=C/c1ccccc1`, for which the “activity change, negative = killing” value was 0.989%.
`CN=C1C=C/C(=N/N=c2\ccn(O)cc2C)C=C1C`: the Potency was 1.45 µM (active).
In the case of `O=c1[nH][nH]c(-c2ccccc2)c1C=Nc1ccc(OC(F)(F)F)cc1`, the “activity change, negative = killing” value is -6.83%.
Turning to `N#Cc1sc(NCc2cccc(Cl)c2)nc1Cl`, the Potency was 23.1 µM (active).
With `Cc1ccc(OCC(=O)c2cc(C)n(Cc3ccco3)c2C)c([N+](=O)[O-])n1`, the Potency was 1.16 µM (active).
For `CCN(CC)CC(=O)c1c(C)n(C)c2ccc(OC)cc12`, the “activity change, negative = killing” value was 0.629%.
For the compound `O=C(COc1cccnc1[N+](=O)[O-])Nc1cc(S(=O)(=O)N2CCCCC2)ccc1Cl`, the Potency is 1.45 µM (active).
With `O=[N+]([O-])c1cccc(COc2ccccc2CN2CCCC2)c1`, the “activity change, negative = killing” value is -3.87%.
With `COc1ccc(-c2nc3c(=O)n(C)c(=O)nc-3n(C)n2)cc1`, the Potency is 0.163 µM (active).
For `CN=c1scc(-c2ccccc2F)n1/N=C(\C)c1cccnc1`, the Potency was 4.1 µM (active).
As to `Cc1cc(NC(=O)c2ccc(C(C)(C)C)cc2)no1`, the Potency is 6.5 µM (active).
Turning to `CCC(C(=O)OC)n1c(-c2ccccc2)nc2ccccc2c1=O` (centres undefined), the “activity change, negative = killing” value was 1.17%.
As to `O=C(Cc1ccc2c(c1)OCO2)NN=Cc1ccc([N+](=O)[O-])o1`, the Potency is 0.918 µM (active).
